The text below walks through data of PubChem BioAssay (NCATS).

Assay [1] is described as follows: Primary qHTS for inhibitors of SARS-S pseudo-typed particle cell entry (AID 1479145). Further: nearly all actives have a fitted effect of over 45% in size. Further: potency means the concentration at half of the fitted maximal effect. On activity change, negative = inhibition: on the % scale 0 is the no-effect control and ±100 the full control effect. The conditions noted are these: outcome: dose series up to 57.1 µM unless noted.
Assay [2] in a line: Primary qHTS for inhibitors of MERS-S pseudo-typed particle cell entry (AID 1479149). Further: nearly all actives have a fitted effect of over 60% in size. Further: potency means the concentration at half of the fitted maximal effect. The conditions noted are these: outcome: dose series up to 57.1 µM unless noted. On the technique in general: qHTS replaces the single test concentration by a dilution series.
Assay [3] in a line: Primary qHTS for Vero E6 cytotoxicity: counterscreen for inhibitors of SARS-S pseudo-typed particle cell entry (AID 1479150). Further: potency means the concentration at half of the fitted maximal effect. On activity change, negative = cytotoxicity: on the % scale 0 is the no-effect control and ±100 the full control effect. The note with it: outcome: dose series up to 57.1 µM unless noted.
Assay [4] can be described thus: Cytotoxicity counterscreen for inhibitors of SARS-CoV-2 cell entry (AID 1645845). Further: nearly all actives have a fitted effect of over 50% in size. On activity change, negative = cytotoxicity: on the % scale 0 is the no-effect control and ±100 the full control effect. The conditions noted are these: outcome: dose series up to 57.1 µM unless noted. The gist of the method:
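ATP-content luminescence (ATPLite 1step, 15 min RT) read after 48 h compound exposure of Expi293F cells stably expressing human ACE2; normalized to cells-only wells and media-only wells.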

For assay [5], the target named is Glutathione peroxidase 1 (Homo sapiens) (UniProt P07203). Nature of the assay: Primary qHTS Assay for Inhibitors of Recombinant Selenoprotein Glutathione Peroxidase 1 (GPX1) (AID 1845191; active means well fitted curve in the direction sought with a large enough effect; an effect the other way counts as inactive or inconclusive; further: on the % scale 0 is the no-effect control and ±100 the full control effect; nearly all actives have a fitted effect of over 65% in size). In a few lines:
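NADPH consumption tracked by fluorescence at 340/450 nm between t=0 and t=15 min, room temperature. Final mix: 10 nM GPX1, 100 nM glutathione reductase, 1 mM GSH, 0.5 mM NADPH, 0.5 mM cumene hydroperoxide, 0.01% BSA; 30 min compound–enzyme preincubation.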

Assay [6] deals with Phospholipid hydroperoxide glutathione peroxidase GPX4 (Homo sapiens) (UniProt P36969). In words: Primary qHTS Assay for Inhibitors of Recombinant Selenoprotein Glutathione Peroxidase 4 (GPX4) (AID 1845192; active means well fitted curve in the direction sought with a large enough effect; an effect the other way counts as inactive or inconclusive; further: on the % scale 0 is the no-effect control and ±100 the full control effect; nearly all actives have a fitted effect of over 65% in size). In a few lines: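 NADPH consumption followed by fluorescence at 340/450 nm, t=0 and after 15 min at room temperature. Reaction started with cumene hydroperoxide (0.5 mM final) after 30 min compound–GPX4 preincubation; final 200 nM GPX4, 100 nM GR, 1 mM GSH, 0.5 mM NADPH.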

Assay [7] is described as follows: Primary qHTS for Huh7 cytotoxicity: counterscreen for inhibitors of MERS-S pseudotyped particle cell entry (AID 1479147). Further: potency means the concentration at half of the fitted maximal effect. On activity change, negative = cytotoxicity: on the % scale 0 is the no-effect control and ±100 the full control effect. The conditions noted are these: outcome: dose series up to 57.1 µM unless noted.
The nature of assay [8]: qHTS Assay for Identification of Small Molecule Agonists for Hypoxia Response Element Signaling Pathway (AID 914; active means well fitted activation curve with a large enough effect in the signal ratio, with a control signal flat, not every such curve was filed as active; the % refers to the signal ratio; further: potency means the concentration at half of the fitted maximal effect). The note with it: ME-180 (cervical carcinoma) HRE-bla reporter, beta-lactamase ratio, CoCl2, 17 h; activation: stronger effect = higher value. The gist of the method: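 Reporter activity (beta-lactamase, CCF4 460nm/530nm ratio) in HRE-bla ME-180 cells is recorded after 17 h compound exposure with EC50 CoCl2 at 37 degrees Celsius. AC50 values come from titration data.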

The nature of assay [9]: qHTS Assay for Identifying Gametocytocidal Compounds (AID 743244; active means well fitted curve in the direction sought with a large enough effect; an effect the other way counts as inactive or inconclusive; further: potency means the concentration at half of the fitted maximal effect). The conditions noted are these: P. falciparum 3D7 stage III-V gametocytes, alamarBlue, 72 h. The gist of the method:
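Fluorescence at Ex 525/Em 598 nm, recorded 24 h after alamarBlue addition, reports residual metabolic activity of 3D7 gametocytes (stages III–V) following 72 h compound exposure at 37 °C, 5% CO2.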

Assay [10] can be described thus: Confirmatory qHTS for VERO E6 Cytotoxicity Assay: Counterscreen for SARS-CoV-2 CPE Assay (AID 1508605). Further: on the % scale 0 is the no-effect control and ±100 the full control effect; nearly all actives have a fitted effect of over 60% in size.
The nature of assay [11]: Confirmatory qHTS for activators (rescue) of SARS-CoV-2 Cytopathic Effect (CPE) (AID 1508606). Further: potency means the concentration at half of the fitted maximal effect; nearly all actives have a fitted effect of over 70% in size.
The nature of assay [12]: Confirmatory qHTS to identify inhibitors of SARS-CoV-2 cell entry (AID 1645844). Further: potency means the concentration at half of the fitted maximal effect; nearly all actives have a fitted effect of over 45% in size. The gist of the method: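 Luminescence entry read-out after 48 h: spike-pseudotyped MLV particles (Wuhan-Hu-1, 19-aa C-terminal truncation) added to compound-pretreated (1 h) HEK293-ACE2 cells; Data were normalised to bald PP and spike PP wells.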
Assay [13] can be described thus: Primary qHTS to identify inhibitors of SARS-CoV-2 cell entry (AID 1645846). Further: nearly all actives have a fitted effect of over 45% in size. Further: potency means the concentration at half of the fitted maximal effect. The conditions noted are these: SARS-CoV-2 pseudovirus cell entry assay, luminescence; activity change, negative = inhibition: at 57.1 µM (top of the series) unless noted. In a few lines:
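Luminescence readout (Bright-Glo luciferase) 48 h after pseudoparticle addition. HEK293-ACE2 cells, 1500/well; compound pre-incubation 1 h; Normalized to spike PP and bald PP.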

Assay [14] is described as follows: VSVG counterscreen qHTS to identify inhibitors of SARS-CoV-2 cell entry (AID 1645847). Further: nearly all actives have a fitted effect of over 65% in size. Further: potency means the concentration at half of the fitted maximal effect. In a few lines: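 HEK293-ACE2 cells (Expi293F stably expressing human ACE2) were pretreated with compound for 1 h at 37 °C, then infected with MLV-based VSV-G pseudotyped particles for 48 h. Luciferase luminescence was normalized to VSV-G PP and bald PP wells.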
Assay [15] has as its target Nuclear receptor subfamily 1 group I member 3 (Homo sapiens) (UniProt Q14994). Nature of the assay: Primary qHTS for antagonist of constitutive androstane receptor (CAR) against the NCATS DSHEA and TCM libraries (AID 1794836; active means well fitted curve in the direction sought with a large enough effect; an effect the other way counts as inactive or inconclusive;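 further: HepG2 cells stably expressing hCAR with CYP2B6 luciferase reporter stimulated by CITCO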). In a few lines:
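Antagonist mode: CAR reporter luminescence (ONE-Glo) in HepG2-CYP2B6-hCAR cells stimulated with 48 uM CITCO (final) over 24 h at 37 C, compounds titrated; viability read first by CellTiter-Fluor fluorescence.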

For assay [16], the target named is Peroxisome proliferator-activated receptor delta (Homo sapiens) (UniProt Q03181). Nature of the assay: qHTS assay for small molecule agonists of peroxisome proliferator-activated receptor delta signaling (AID 588534).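 Further: 0% = DMSO basal wells and 100% = positive control agonist at 10 µM.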 The gist of the method:
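Agonist-mode qHTS; reporter cells, 5 hrs 37 C pre-incubation; compound titration, 18 hrs 37 C; CCF4 dye, 2 hrs RT; fluorescence read. EC50/efficacy via Hill fit.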

Assay [17] addresses Alpha-galactosidase (Coffea arabica) (UniProt Q42656). In words: Counterscreen for Glucocerebrosidase Inhibitors: qHTS Assay for Coffee Bean alpha-Galactosidase at pH 5.9 (AID 998; active means well fitted curve in the direction sought with a large enough effect; an effect the other way counts as inactive or inconclusive;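 further: plate controls were uninhibited enzyme for no effect and no-enzyme basal signal for full effect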). The gist of the method: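 Fluorogenic 4-MU substrate hydrolysis, 80 uM substrate and 2 nM coffee bean alpha-galactosidase, pH 5.9 citrate buffer, 20 min at room temperature, then NaOH/glycine stop. Titration 0.7 nM–77 uM, normalized to no-enzyme and enzyme controls, AC50 via Hill equation.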
Background: Counterscreens check selectivity or assay interference.

Assay [18] in a line: Inducers of the Endoplasmic Reticulum Stress Response (ERSR) in human glioma: Validation (AID 504836; active means well fitted curve in the direction sought with a large enough effect; an effect the other way counts as inactive or inconclusive; further: 0% is about no effect). The gist of the method:
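ERSR induction read as luciferase luminescence (Bright-Glo, 10 min at room temperature) in stably transfected human U87-MG glioma cells exposed to compounds for 16 h, using GRP78 as sensor.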

The structures appear in SMILES notation. Records with an inconclusive call do not appear. Calls of active or inactive are those of the source. Unless noted, the call rests on the fitted dose curve.

Sequence of Phospholipid hydroperoxide glutathione peroxidase GPX4 (Homo sapiens) (P36969 whole entry, looked up): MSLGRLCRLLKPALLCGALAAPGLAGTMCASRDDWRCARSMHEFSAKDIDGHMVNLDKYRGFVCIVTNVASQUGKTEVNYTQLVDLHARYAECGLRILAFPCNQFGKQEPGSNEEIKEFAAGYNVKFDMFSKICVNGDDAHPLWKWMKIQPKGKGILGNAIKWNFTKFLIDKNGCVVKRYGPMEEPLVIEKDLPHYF
Sequence of Peroxisome proliferator-activated receptor delta (Homo sapiens) (Q03181 whole entry, looked up): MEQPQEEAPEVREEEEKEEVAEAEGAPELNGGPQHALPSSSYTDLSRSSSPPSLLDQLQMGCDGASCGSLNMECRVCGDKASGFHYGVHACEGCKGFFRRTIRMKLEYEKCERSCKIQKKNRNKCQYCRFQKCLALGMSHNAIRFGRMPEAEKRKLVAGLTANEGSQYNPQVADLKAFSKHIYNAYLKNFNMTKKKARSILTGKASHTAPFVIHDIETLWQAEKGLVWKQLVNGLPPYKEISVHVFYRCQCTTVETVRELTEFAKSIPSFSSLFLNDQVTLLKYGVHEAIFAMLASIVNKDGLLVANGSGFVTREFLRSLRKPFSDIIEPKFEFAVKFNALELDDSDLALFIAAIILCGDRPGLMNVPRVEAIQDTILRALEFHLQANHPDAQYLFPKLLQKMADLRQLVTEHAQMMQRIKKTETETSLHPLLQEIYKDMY
Sequence of Alpha-galactosidase (Coffea arabica) (Q42656 whole entry, looked up): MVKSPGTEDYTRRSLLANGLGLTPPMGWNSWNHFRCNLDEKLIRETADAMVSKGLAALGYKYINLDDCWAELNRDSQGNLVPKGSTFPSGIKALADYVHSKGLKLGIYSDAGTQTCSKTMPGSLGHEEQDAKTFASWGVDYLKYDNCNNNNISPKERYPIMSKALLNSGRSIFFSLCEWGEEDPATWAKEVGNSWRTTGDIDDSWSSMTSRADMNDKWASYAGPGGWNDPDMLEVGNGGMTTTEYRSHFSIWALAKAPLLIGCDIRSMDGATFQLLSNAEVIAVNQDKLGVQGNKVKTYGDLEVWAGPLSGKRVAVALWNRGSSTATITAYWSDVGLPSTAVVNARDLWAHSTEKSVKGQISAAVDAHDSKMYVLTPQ
Sequence of Nuclear receptor subfamily 1 group I member 3 (Homo sapiens) (Q14994 whole entry, looked up): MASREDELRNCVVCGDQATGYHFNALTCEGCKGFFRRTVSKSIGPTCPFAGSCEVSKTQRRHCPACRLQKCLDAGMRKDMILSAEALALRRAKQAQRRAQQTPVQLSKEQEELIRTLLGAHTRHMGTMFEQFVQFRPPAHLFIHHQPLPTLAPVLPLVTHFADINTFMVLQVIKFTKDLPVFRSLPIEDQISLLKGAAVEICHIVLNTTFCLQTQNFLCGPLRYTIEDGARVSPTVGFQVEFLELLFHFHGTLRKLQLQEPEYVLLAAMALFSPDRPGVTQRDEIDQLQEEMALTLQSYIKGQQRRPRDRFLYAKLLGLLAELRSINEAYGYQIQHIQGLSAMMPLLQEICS
Sequence of Glutathione peroxidase 1 (Homo sapiens) (P07203 whole entry, looked up): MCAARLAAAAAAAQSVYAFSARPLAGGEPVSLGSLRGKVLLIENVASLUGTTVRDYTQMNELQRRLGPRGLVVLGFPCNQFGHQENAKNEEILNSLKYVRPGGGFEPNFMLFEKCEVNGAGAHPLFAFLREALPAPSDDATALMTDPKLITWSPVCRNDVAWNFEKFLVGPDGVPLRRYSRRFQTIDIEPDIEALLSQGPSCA

Take `CN(C(=O)/C=C/c1ccoc1)[C@@H]1CC[C@@]2(O)[C@H]3Cc4ccc(O)c5c4[C@@]2(CCN3CC2CC2)[C@H]1O5`: the Potency entry in assay [1], in assay [2], in assay [3], in [4], in assay [5] and in assay [6] was “inactive” throughout.
Turning to `C=C1CC[C@H](O)CC1=C/C=C1\CCC[C@]2(C)[C@@H]([C@H](C)CCCC(C)(C)O)CC[C@@H]12`, the Potency result in assay [1], in assay [7], in assay [3] and in [4] was “inactive” throughout.
For `CCN(CC)Cc1cc(Nc2ccnc3cc(Cl)ccc23)ccc1O`, the Potency was 5.01 µM (active) in assay [8]; 11.2 µM (active) in assay [9]; 10 µM (active) in assay [1]; 14.1 µM (active) in assay [2]; 5.62 µM (active) in assay [11]; 3.83 µM (active) in assay [12]. In addition, the Potency in assay [13] was 11.2 µM (active); in [14], 3.04 µM (active). Besides, the Potency entry in assay [3] and in assay [10] was “inactive” throughout.
With `COC[C@H]1C[C@@H](c2ncc(-c3ccc4c(c3)COc3cc5c(ccc6[nH]c([C@@H]7CC[C@H](C)N7C(=O)[C@@H](NC(=O)OC)C(C)C)nc65)cc3-4)[nH]2)N(C(=O)[C@H](NC(=O)OC)c2ccccc2)C1`, the Potency entry in assay [1], in assay [7], in assay [3] and in [4] was “inactive” throughout. Also, the results for the Potency in assay [12] and in assay [14] were 0.341 µM (active) and 1.52 µM (active), respectively.
Take `N#Cc1c(N2C[C@@H]3NCCO[C@H]3C2)c(F)cc2c(=O)c(C(=O)O)cn(C3CC3)c12`: the Potency result in [1], in assay [7], in assay [3] and in assay [4] was “inactive” throughout.
Regarding `C=C(NC(=O)C(=C)NC(=O)c1csc(C2=N[C@H]3c4csc(n4)[C@H]4NC(=O)c5csc(n5)[C@H]([C@@](C)(O)[C@@H](C)O)NC(=O)[C@H]5CSC(=N5)C(=CC)NC(=O)[C@H]([C@@H](C)O)NC(=O)c5csc(n5)[C@]3(CC2)NC(=O)[C@H](C)NC(=O)C(=C)NC(=O)[C@H](C)NC(=O)[C@H](C(C)CC)N[C@@H]2C=Cc3c([C@H](C)O)cc(nc3[C@H]2O)C(=O)O[C@@H]4C)n1)C(N)=O` (some centres not stated), the Potency entry in assay [1] and in assay [3] was “inactive” throughout. Also, the Potency in assay [7] is 20 µM (active); in assay [12], 3.41 µM (active); in assay [14], 1.71 µM (active).
On to `C=C1CC[C@H](O)CC1=C/C=C1\CCC[C@]2(C)[C@@H]([C@H](C)/C=C/[C@H](C)C(C)C)CC[C@@H]12`, for which the Potency result in assay [1], in assay [7], in assay [3] and in assay [15] was “inactive” throughout.
With `CN(C)C/C=C/C(=O)Nc1cc2c(Nc3ccc(F)c(Cl)c3)ncnc2cc1OC1CCOC1` (configuration not stated), the Potency in assay [1] was 10 µM (active); in assay [2] it was 14.1 µM (active); in assay [3], 10 µM (active); in assay [13], 10 µM (active).
In the case of `CC[C@H]1OC(=O)[C@H](C)[C@@H](O[C@H]2C[C@@](C)(OC)[C@@H](O)[C@H](C)O2)[C@H](C)[C@@H](O[C@@H]2O[C@H](C)C[C@H](N(C)C)[C@H]2O)[C@](C)(O)C[C@@H](C)CN(C)[C@H](C)[C@@H](O)[C@]1(C)O`, the compound was called inactive in assay [16]. In addition, the Potency result in assay [1], in assay [7], in [3], in assay [4] and in assay [14] was “inactive” throughout. For the same compound, the Potency in assay [12] is 24.1 µM (active); in [13], 12.6 µM (active).
Regarding `CC(C)(O)CNc1nc(Nc2ccnc(C(F)(F)F)c2)nc(-c2cccc(C(F)(F)F)n2)n1`, the Potency result in [1], in assay [7], in assay [3] and in [4] was “inactive” in each case.
For `Cc1c(OCC(F)(F)F)ccnc1C[S@@](=O)c1nc2ccccc2[nH]1`, the Potency entry in assay [1], in [7] and in [3] was “inactive” each time.
As to `CC[C@@]1(O)C(=O)OCc2c1cc1n(c2=O)Cc2cc3c([N+](=O)[O-])cccc3nc2-1`, the Potency result in [1] and in [2] was “inactive” in each case. For the same compound, the Potency was 0.0175 µM (active) in [12] and 0.0221 µM (active) in assay [14]. Also, the activity change, negative = inhibition in assay [13] was -97% [at 114 µM].
For `Cc1cc(N)c2ccccc2[n+]1CCCCCCCCCC[n+]1c(C)cc(N)c2ccccc21`, the compound was classed as inactive in [17] and in assay [18]. Further, the activity change, negative = inhibition in assay [1] was -2.83% [at 11.4 µM] (inactive). The activity change, negative = cytotoxicity in assay [7] was 1.39% [at 11.4 µM] (inactive); in [3], -0.518% [at 11.4 µM] (inactive); in [4], -25.1% [at 11.3 µM] (inactive).
For `CN(C)CC/C=C1\c2ccccc2CSc2ccccc21`, the Potency in assay [1] and in [13] was 20 µM (active) each time. The Potency result in [7], in assay [3] and in assay [10] was “inactive” throughout.
As to `COc1ccc(C=CC(=O)O)cc1`, the Potency entry in [1], in [7], in assay [3] and in assay [4] was “inactive” in each case. The activity change, negative = inhibition in assay [13] is -10.2%.
Regarding `CCOC(=O)Cc1ccc(-c2ccccc2)cc1`, the Potency entry in [1], in assay [7], in assay [3] and in [4] was “inactive” each time.
Turning to `COC(=O)N[C@H](C(=O)N1CC2(CC2)C[C@H]1c1ncc(-c2ccc3c(c2)C(F)(F)c2cc(-c4ccc5nc([C@@H]6[C@H]7CC[C@H](C7)N6C(=O)[C@@H](NC(=O)OC)C(C)C)[nH]c5c4)ccc2-3)[nH]1)C(C)C`, the Potency entry in [1], in assay [7], in [3] and in assay [4] was “inactive” in each case.
`C=C[C@@H]1C[C@]1(NC(=O)[C@@H]1C[C@@H](Oc2ncc(OC)c3ccc(Cl)cc23)CN1C(=O)[C@@H](NC(=O)OC(C)(C)C)C(C)(C)C)C(=O)NS(=O)(=O)C1CC1`: the Potency result in assay [1], in [7] and in assay [3] was “inactive” in each case. The Potency in [14] is 10.8 µM (active).
As to `C=C1C/C(=C\C=C2/CCC[C@]3(C)[C@@H]([C@H](C)/C=C/C(C)C(C)C)CC[C@@H]23)[C@@H](O)C[C@@H]1O` (some centres not stated), the Potency result in [1], in assay [7] and in assay [3] was “inactive” in each case. For the same compound, the figures for the Potency in assay [12] and in assay [14] were 0.541 µM (active) and 0.429 µM (active), respectively.
Take `C=C[C@]1(C)C[C@@H](OC(=O)CSCCN(CC)CC)[C@]2(C)[C@H](C)CC[C@]3(CCC(=O)[C@H]32)[C@@H](C)[C@@H]1O`: the results for the Potency in assay [1], in assay [12] and in assay [14] were 20 µM (active), 3.04 µM (active) and 15.2 µM (active), respectively. The Potency entry in assay [7], in [3] and in assay [4] was “inactive” each time.
